About 83,000 compounds went through this panel and 20% of them were active in at least one assay; those are over-represented in the sample as a whole.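 In brief: 96-well plates, 48 h treatment, single concentration, percent growth endpoint.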 Unmarked numbers belong to inactive results. The source made the active and inactive calls. Rule for the calls: active = growth percent below 10; inactive = the rest.
Columns and labels:
Experiment in all cases: NCI-60 one-dose screen, 48 h (100 = growth as untreated, 0 = no growth, -100 = all killed)
Conditions in all cases: 10 µM unless noted
SR leukemia = tested on: SR leukemia
RPMI-8226 leukemia = tested on: RPMI-8226 leukemia
OVCAR-8 ovarian = tested on: OVCAR-8 ovarian
OVCAR-5 ovarian = tested on: OVCAR-5 ovarian
OVCAR-4 ovarian = tested on: OVCAR-4 ovarian
SK-OV-3 ovarian = tested on: SK-OV-3 ovarian
IGROV1 ovarian = tested on: IGROV1 ovarian
OVCAR-3 ovarian = tested on: OVCAR-3 ovarian
HS 578T breast = tested on: HS 578T breast
NCI/ADR-RES ovarian = tested on: NCI/ADR-RES ovarian

Row | Compound | growth (SR leukemia) | growth (RPMI-8226 leukemia) | growth (OVCAR-8 ovarian) | growth (OVCAR-5 ovarian) | growth (OVCAR-4 ovarian) | growth (SK-OV-3 ovarian) | growth (IGROV1 ovarian) | growth (OVCAR-3 ovarian) | growth (HS 578T breast) | growth (NCI/ADR-RES ovarian)
1 | COc1ccc(-c2cc(C(=O)N3N=C(c4ccc(N)cc4)CC3c3ccc(Cl)cc3)c3ccccc3n2)cc1 (stereo not given) | 14.5% | 16.2% | 14.2% | 51.6% | 59.6% | 21.6% | 43.9% | 3.86% (active) | 16.4% | 25.5%
2 | C#CCOc1ccc2nc(CCl)c(Cl)c(Nc3cccc(C(F)(F)F)c3)c2c1 | 17.7% | 62.7% | 82.7% | 104% | 101% | 114% | 85.1% | 78.2% | 88.8% | 97.1%
3 | CS(=O)(=O)Nc1cc(-c2ccc3ncnc(Nc4ccc5c(cnn5Cc5ccncc5)c4)c3c2)cnc1Cl | 44.6% | 64.3% | 82.5% | 59% | 84.8% | 54.9% | 0.593% (active) | 37% | -6.14% (active) | 88.2%
4 | C=C1C(=O)O[C@H]2[C@H]1CC/C(COC(=O)/C=C\C(=O)NCc1ccc(Cn3c(=O)sn(CCCCl)c3=O)cc1)=C\CC[C@@]1(C)O[C@@H]21 | 66.5% | 44.9% | 79.9% | 82.2% | 74.9% | 97.4% | 58.6% | 37.4% | 88.8% | 93.7%
5 | O=C1CCC(C(=O)N/N=C/c2cc(F)ccc2F)N1 (stereo not given) | 109% | 103% | 101% | 106% | 97.6% | 108% | 102% | 102% | 99.1% | 106%
6 | Fc1cccc(-c2nc(-c3c[nH]c4ncccc34)cs2)c1 | 84.3% [100 µM] | 68.4% [100 µM] | 45.3% [100 µM] | 74.9% [100 µM] | 9.43% [100 µM] (active) | 55.9% [100 µM] | 81.5% [100 µM] | 36.1% [100 µM] | 46.5% [100 µM] | 48.1% [100 µM]
7 | c1ccc(Nc2nc3c(s2)CCc2c[nH]cc2-3)nc1 | 75.8% | 89% | 90.7% | 108% | 78% | 83.7% | 86.2% | 74.1% | 96% | 92.7%
8 | CC/C(=C(\c1ccc(Cl)cc1)c1ccc(OCCN2CCCCC2)cc1)c1ccc(O)cc1 | -11.2% (active) | 1.63% (active) | 62.6% | 70.4% | 36.7% | 68.1% | 66.8% | 40.4% | 46.5% | 53.3%
9 | Nc1nc(N)c2c(n1)NC(c1cccc(Nc3ccnc4cc(C(F)(F)F)ccc34)c1)CC(c1ccc3c(c1)OCO3)=N2 (stereo not given) | 1.91% (active) | 17% | 73.4% | 123% | 85.9% | 76.8% | 73% | 65.7% | 66.9% | 84.1%
10 | CCOC(=O)C/C(=N\Nc1cc(=O)[nH]c2ccc(C)cc12)C(=O)OCC | 46.4% | 91.3% | 101% | 104% | 106% | 126% | 98% | 101% | 91.8% | 105%
11 | COc1ccc2c(c1)c(-c1nc(-c3ccc4ccccc4c3)cs1)cn2C | 49.9% | 102% | 95.3% | 91.6% | 94.3% | 93% | 85.9% | 96.2% | 97% | 98%
12 | COC12C=C/C(=C(/C(=O)OCc3cncnc3)C(=O)CCCCCCCCC3(OC)C=C/C(=C(/C(=O)OCc4cncnc4)C(=O)CCCCCCCC1)O3)O2 | -36% (active) | -20.1% (active) | 9.06% (active) | -25.6% (active) | -4.86% (active) | 36.9% | -59.5% (active) | -57.8% (active) | 26.5% | 8.14% (active)
13 | Nc1cc(Br)cc2c1[nH]c(=O)c1ccccc12 | 90.7% | 96.1% | 86.2% | 92.3% | 84.2% | 105% | 114% | 94.4% | 91.6% | 91.7%
14 | C=CC(CC(c1ccccc1)(c1ccccc1)c1ccccc1)N(CC)CC (stereo not given) | -6.97% (active) | 38.2% | 94% | 72.5% | 67.5% | 72.5% | 77% | 70.1% | 82.1% | 66.1%
15 | COc1cc(Cc2cc(OC)c(O)c(OC)c2)cc(OC)c1O | 28% | 92.7% | 100% | 112% | 107% | 98.3% | 91.6% | 96.2% | 92.3% | 52.8%
16 | COc1ccc2c(c1)CC[C@@H]1[C@@H]2CC[C@]2(C)c3c(cc(C#N)c4c3sc3ccccc34)C[C@@H]12 | 89.3% | 95.8% | 101% | 80.6% | 107% | 108% | 101% | 108% | 94.6% | 101%
17 | Cn1c(=O)c2[nH]c(SC/C(=N/O)c3ccc(Br)cc3)nc2n(C)c1=O | 60.4% | 59.4% | 26.5% | 54.8% | 7.77% (active) | -33.3% (active) | 20.1% | 11.8% | 31.8% | 37.1%
18 | CC(C)NS(=O)(=O)/N=C1\NC(=O)NC1=C(Cl)Cl | 19.7% | 91.1% | 96.2% | 115% | 106% | 102% | 97.1% | 98.5% | 97.9% | 98.5%
19 | COc1cc(C[C@H]2COc3cc(O)cc(O)c3C2=O)ccc1O | 19% | 18.2% | 28.1% | 101% | 63.1% | 29.2% | 41.3% | 14.1% | 13.7% | 20.9%
20 | O=C(CCCCCCCC(=O)N1CCCCC1)N1CCCCC1 | 135% | 103% | 98.8% | 98.7% | 107% | 115% | 109% | 111% | 96.5% | 89%
21 | CN1C(=O)N2CN3CCCN(C3)CN3C(=S)NC1C23 (stereo not given) | 97.4% | 93.6% | 101% | 109% | 102% | 93.3% | 104% | 107% | 101% | 109%
22 | COc1cc2c3c(c4c5ccccc5[nH]c4c2c(OC)c1OC)C(=O)N(CCN1CCCCC1)C3=O | 21.6% | -12% (active) | -35.5% (active) | 52.4% | 15.7% | 54.7% | -68.8% (active) | -20.7% (active) | 52.2% | 24.6%
23 | Nc1nc2ccccc2c2c(=O)c3cc(Cl)ccc3sc12 | 94.8% | 102% | 99.2% | 97.9% | 87.9% | 79.8% | 90.2% | -22.8% (active) | 100% | 108%
24 | CNC(=O)NCC1OC(n2cnc3c(NC(=O)Nc4ccccc4)ncnc32)C2OC(=O)CC12 (stereo not given) | 90.3% | 105% | 96.4% | 96.8% | 106% | 102% | 92.3% | 91.7% | 105% | 96.8%
25 | C[C@@H]1CN(c2cnc(C(=O)Nc3cc(F)cc4cccnc34)cn2)C[C@H](C)N1 | 28.6% | 26% | 61.1% | 83.9% | 12.7% | 86.2% | 78.9% | 39.5% | 76.8% | 66%
26 | Cc1[nH]c(C(=O)Nc2ccccc2OC2CCN(CCN3CCOCC3)CC2)c(Cl)c1Cl | 10.3% | 67.4% | 101% | 96.4% | 97.7% | 111% | 101% | 109% | 93.8% | 97.6%
